The source of these data is the OligoGym collection.
Also: reference of the scale not given here.

This test concerns the target FPGS. Nature of the test: pooled miR-30 sensor sort-seq; sequence = guide strand. To be noted: shRNA.
The sequence TGAAGAGCAAGACTCGAACCTC gave a sensor-assay potency score (higher = more potent) of -0.155. With TCACTGTGAAGTTCTGTTGGTC the figure was 0.188; with TCTGTTGGTCTGCGTTGCCTGT, -0.767. With TTCAGGTTGGAGCACAGTGAAG the figure was -1.98; with TGCCTGTGGATGACACCTCTGT, -0.547; with TCGGAGGATACATTCCGTGAAG, -1.5. As for TTGGTGAAGAGCTCAGGACTGA, the figure is -0.348; as for TTCTGTTGGTCTGCGTTGCCTG, -0.416. Take TTGATGCGGATCCGCTCCCGAA: the sensor-assay potency score (higher = more potent) is -1.62. As for TTGGTCTGCGTTGCCTGTGGAT, the figure is -1.06; as for TAGAGGACATGAGATCTGCTGG, -0.333; as for TATAGAGGACATGAGATCTGCT, 0.932. With TTGCCTGTGGATGACACCTCTG the figure was -0.989; with TTCCTGATGATGTTGGTGCAGT, -0.727; with TTCCGTGAAGGCACAGGTGGAG, 0.0376. With TAGCATTGAAGAGCAAGACTCG the figure was -0.404; with TGTCTGAGGGTCACCCCGCTGG, -0.513. The sequence TTCACCTGCTCCAGGTAGCCGG gave a sensor-assay potency score (higher = more potent) of -1.54. TCCTTGGTCTCCTCCAGCCGGT showed a sensor-assay potency score (higher = more potent) of -1.92. As for TTCTCTTGGAGGAAGACGTGGA, the figure is 0.047. Sequence ATTGATGCGGATCCGCTCCCGA displayed a sensor-assay potency score (higher = more potent) of -1.01. With TGAAGTTCTGTTGGTCTGCGTT the figure was -0.752. As for ATACATTCCGTGAAGGCACAGG, the figure is 0.476.
